Data published in ChEMBL document CHEMBL3988442, “University of Dundee, Small-Polar-MMV Screening Library” (2021).
For some assays here: Potency and affinity values are given separately.

Key:
Design in all cases: scale not given: direction of the effect not stated beside the values
[1] = biological target: Protein translocase subunit SecA (Escherichia coli (strain K12)) (UniProt P10408); assay: Assay to Identify E. coli SecA ATPase Inhibitors; assay type: functional; settings: 30 µM
[2] = biological target: T1, Ubiquitin-activating enzyme e1, putative (Leishmania donovani (strain BPK282A1)) (UniProt E9BSI1); assay: Leishmania donovani Ubiquitin Activating Enzyme (LdE1); assay type: functional; settings: 30 µM
T1 sequence (whole entry): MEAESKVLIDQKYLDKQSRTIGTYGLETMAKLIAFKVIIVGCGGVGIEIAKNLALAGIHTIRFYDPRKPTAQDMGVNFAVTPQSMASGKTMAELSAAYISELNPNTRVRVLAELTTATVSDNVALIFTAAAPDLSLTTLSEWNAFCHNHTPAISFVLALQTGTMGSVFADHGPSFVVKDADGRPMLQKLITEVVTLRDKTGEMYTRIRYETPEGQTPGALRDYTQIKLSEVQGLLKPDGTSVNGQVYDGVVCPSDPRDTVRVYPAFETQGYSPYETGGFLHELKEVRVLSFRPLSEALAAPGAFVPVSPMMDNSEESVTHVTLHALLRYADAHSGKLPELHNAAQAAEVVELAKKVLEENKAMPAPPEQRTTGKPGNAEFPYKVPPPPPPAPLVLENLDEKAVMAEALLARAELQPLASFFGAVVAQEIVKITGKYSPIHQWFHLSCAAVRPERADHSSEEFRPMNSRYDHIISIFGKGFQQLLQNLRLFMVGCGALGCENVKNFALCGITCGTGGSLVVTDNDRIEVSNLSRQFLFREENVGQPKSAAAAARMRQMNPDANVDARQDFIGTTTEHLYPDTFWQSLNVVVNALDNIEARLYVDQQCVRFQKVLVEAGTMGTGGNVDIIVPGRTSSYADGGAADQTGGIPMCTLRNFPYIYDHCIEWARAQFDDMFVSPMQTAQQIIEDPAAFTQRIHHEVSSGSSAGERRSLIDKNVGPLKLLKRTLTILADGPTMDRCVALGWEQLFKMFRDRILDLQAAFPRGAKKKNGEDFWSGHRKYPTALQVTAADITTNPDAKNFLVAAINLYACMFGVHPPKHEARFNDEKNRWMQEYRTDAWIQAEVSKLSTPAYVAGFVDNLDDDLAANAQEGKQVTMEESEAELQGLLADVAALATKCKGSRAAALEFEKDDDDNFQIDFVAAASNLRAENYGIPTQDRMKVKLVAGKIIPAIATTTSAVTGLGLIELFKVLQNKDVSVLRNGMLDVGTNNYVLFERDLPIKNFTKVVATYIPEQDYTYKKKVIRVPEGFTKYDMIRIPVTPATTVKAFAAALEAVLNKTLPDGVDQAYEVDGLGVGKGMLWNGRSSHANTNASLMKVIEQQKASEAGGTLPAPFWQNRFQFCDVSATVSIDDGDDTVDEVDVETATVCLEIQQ

[3] = biological target: AMP-activated protein kinase, AMPK (Homo sapiens) (UniProt P54646+O43741+P54619+Q9UGJ0+Q9Y478+Q13131+Q9UGI9); assay: AMP-dependent Kinase enzyme assay. An in vitro enzyme assay that detects ADP turnover that is directly proportional to AMPK activity. This uses naive AMPK that is activated during the assay with MK-8722; assay type: functional; settings: 30 µM
[4] = biological target: Sialic acid-binding Ig-like lectin 9 (Homo sapiens) (UniProt Q9Y336); assay: Hs-Siglec9 ALPHAscreen SOP 20170721; settings: 10 µM
Trypanosoma cruzi = assay: Trypanosoma cruzi phosphomannomutase and mannose-1-phosphate guanylyltransferase assay; assay type: functional; settings: 10 µM
[5] = biological target: T2, Arginase-2, mitochondrial (Homo sapiens) (UniProt P78540); assay: in vitro enzyme assay to detect the production of urea directly proportional to the activity of Arginase II; assay type: functional; settings: 33.3 µM; note: in the data most compounds retested in dose-response had high values
T2 sequence (whole entry): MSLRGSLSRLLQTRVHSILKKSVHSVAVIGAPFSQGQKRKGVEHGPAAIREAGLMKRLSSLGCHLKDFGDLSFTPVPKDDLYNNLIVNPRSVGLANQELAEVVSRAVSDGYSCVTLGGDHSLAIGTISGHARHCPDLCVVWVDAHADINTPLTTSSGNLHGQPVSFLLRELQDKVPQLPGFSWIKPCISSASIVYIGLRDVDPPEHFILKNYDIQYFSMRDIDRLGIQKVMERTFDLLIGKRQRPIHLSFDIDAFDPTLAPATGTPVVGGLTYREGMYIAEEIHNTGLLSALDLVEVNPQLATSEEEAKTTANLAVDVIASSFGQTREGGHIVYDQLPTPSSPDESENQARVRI

[6] = biological target: T3, Proteasome subunit beta (Trypanosoma cruzi) (UniProt O96673); assay: Trypanosoma cruzi proteasome chymotrypsin-like activity (TcProtChymo) assay.; note: in the data most compounds retested in dose-response had high values; assay type: functional; settings: 9.37 µM
T3 sequence (whole entry): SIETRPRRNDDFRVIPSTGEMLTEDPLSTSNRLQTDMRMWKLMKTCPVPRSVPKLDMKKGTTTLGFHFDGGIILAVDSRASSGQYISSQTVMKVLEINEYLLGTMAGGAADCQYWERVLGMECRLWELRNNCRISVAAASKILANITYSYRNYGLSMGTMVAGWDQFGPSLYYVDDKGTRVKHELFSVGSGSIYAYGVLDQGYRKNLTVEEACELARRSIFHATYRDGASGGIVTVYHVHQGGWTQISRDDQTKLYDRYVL

Homo sapiens = organism: Homo sapiens; assay: To identify inhibition of the IFN signalling (Jak-Stat) pathway via expression of an eGFP reporter gene under the control of an IFN-stimulated response element (ISRE) containing MxA promoter.; assay type: functional; settings: 30 µM
[7] = biological target: T4, Tyrosyl-tRNA synthetase, putative (Trypanosoma cruzi (strain CL Brener)) (UniProt Q4DSP6); assay: Trypanosoma cruzi tyrosyl tRNA synthetase (TcYRS) _High Tyrosine SOP; assay type: functional; settings: 30 µM; note: in the data most compounds retested in dose-response had high values
T4 sequence (whole entry): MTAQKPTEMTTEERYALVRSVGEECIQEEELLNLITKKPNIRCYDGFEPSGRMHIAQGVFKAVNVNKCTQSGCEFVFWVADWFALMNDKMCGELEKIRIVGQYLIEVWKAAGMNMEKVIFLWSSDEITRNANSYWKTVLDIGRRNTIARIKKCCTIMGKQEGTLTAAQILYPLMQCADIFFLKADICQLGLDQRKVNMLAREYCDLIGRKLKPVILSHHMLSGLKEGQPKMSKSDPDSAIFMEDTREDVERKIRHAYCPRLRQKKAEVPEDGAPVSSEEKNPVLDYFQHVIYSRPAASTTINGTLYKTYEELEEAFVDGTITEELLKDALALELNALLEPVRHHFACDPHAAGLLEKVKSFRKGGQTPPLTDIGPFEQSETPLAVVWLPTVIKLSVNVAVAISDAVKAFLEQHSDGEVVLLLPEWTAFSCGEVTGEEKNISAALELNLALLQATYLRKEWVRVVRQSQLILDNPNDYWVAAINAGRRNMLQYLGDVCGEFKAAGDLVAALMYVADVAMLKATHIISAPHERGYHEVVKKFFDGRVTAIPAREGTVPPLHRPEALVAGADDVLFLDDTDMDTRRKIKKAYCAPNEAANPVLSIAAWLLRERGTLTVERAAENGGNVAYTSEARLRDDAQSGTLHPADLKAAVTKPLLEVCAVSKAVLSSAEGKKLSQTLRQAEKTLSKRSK

[8] = biological target: T4, Tyrosyl-tRNA synthetase, putative (Trypanosoma cruzi (strain CL Brener)); assay: Trypanosoma cruzi tyrosyl tRNA synthetase (TcYRS) SOP; assay type: functional; settings: 30 µM
[9] = biological target: Chromo domain-containing protein 1 (Saccharomyces cerevisiae (strain ATCC 204508 / S288c) (Baker's yeast)) (UniProt P32657); assay: ScCHD-1 Enzyme Inhibition Assay; assay type: functional; settings: 30 µM; note: in the data most compounds retested in dose-response had high values
Chromo domain-containing protein 1 (Saccharomyces cerevisiae (strain ATCC 204508 / S288c) (Baker's yeast)), sequence (P32657 whole entry, the tested form may be a part): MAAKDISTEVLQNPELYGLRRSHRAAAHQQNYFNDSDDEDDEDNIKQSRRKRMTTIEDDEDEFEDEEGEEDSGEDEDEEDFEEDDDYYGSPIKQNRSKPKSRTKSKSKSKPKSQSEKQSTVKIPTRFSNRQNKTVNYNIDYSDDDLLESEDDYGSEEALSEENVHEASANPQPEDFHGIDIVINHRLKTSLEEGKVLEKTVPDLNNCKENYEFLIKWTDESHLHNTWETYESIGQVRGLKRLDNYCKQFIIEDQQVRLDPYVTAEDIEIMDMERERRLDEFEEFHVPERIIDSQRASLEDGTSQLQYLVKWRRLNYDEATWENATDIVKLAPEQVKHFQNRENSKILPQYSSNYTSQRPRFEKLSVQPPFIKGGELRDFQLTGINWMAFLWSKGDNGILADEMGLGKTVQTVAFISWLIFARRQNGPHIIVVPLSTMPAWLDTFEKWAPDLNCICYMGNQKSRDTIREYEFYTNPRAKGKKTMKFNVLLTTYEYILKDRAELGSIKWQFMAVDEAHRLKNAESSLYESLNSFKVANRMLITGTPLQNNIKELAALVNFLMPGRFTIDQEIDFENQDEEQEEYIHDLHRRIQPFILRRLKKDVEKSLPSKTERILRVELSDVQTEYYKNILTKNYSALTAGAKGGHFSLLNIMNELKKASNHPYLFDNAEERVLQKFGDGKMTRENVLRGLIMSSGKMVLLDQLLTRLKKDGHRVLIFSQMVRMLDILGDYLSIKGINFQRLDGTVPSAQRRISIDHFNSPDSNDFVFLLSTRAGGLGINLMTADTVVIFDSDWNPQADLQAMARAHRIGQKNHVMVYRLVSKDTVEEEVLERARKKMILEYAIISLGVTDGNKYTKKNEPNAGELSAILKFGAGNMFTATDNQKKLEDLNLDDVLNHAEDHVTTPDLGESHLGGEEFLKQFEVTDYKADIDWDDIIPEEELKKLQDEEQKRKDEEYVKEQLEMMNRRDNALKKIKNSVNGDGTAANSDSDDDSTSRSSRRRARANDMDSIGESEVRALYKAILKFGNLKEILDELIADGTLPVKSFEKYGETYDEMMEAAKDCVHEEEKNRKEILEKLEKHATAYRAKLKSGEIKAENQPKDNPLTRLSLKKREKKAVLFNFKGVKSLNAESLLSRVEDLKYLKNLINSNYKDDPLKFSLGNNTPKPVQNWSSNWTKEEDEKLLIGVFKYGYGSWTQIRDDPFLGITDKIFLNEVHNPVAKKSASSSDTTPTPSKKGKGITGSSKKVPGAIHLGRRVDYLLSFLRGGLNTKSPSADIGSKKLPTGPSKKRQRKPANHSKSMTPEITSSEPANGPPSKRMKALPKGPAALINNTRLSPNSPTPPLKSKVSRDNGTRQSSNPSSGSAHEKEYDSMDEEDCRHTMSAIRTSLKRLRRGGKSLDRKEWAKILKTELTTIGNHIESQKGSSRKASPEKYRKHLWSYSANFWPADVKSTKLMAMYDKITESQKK

Sialic acid-binding Ig-like lectin 9 (Homo sapiens), sequence (Q9Y336 whole entry): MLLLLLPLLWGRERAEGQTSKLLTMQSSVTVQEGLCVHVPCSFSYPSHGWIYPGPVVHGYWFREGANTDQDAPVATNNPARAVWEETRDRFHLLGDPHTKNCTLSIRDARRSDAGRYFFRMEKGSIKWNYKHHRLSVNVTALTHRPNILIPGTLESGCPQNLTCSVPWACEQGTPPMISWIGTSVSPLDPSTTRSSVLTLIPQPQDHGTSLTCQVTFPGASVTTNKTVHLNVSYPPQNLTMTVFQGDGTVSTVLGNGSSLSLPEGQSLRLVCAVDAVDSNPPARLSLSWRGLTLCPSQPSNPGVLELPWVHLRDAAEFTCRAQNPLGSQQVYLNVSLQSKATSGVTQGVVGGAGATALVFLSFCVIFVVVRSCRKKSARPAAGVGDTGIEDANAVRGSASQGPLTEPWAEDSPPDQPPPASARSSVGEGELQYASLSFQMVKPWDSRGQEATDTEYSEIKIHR
Protein translocase subunit SecA (Escherichia coli (strain K12)), sequence (P10408 whole entry): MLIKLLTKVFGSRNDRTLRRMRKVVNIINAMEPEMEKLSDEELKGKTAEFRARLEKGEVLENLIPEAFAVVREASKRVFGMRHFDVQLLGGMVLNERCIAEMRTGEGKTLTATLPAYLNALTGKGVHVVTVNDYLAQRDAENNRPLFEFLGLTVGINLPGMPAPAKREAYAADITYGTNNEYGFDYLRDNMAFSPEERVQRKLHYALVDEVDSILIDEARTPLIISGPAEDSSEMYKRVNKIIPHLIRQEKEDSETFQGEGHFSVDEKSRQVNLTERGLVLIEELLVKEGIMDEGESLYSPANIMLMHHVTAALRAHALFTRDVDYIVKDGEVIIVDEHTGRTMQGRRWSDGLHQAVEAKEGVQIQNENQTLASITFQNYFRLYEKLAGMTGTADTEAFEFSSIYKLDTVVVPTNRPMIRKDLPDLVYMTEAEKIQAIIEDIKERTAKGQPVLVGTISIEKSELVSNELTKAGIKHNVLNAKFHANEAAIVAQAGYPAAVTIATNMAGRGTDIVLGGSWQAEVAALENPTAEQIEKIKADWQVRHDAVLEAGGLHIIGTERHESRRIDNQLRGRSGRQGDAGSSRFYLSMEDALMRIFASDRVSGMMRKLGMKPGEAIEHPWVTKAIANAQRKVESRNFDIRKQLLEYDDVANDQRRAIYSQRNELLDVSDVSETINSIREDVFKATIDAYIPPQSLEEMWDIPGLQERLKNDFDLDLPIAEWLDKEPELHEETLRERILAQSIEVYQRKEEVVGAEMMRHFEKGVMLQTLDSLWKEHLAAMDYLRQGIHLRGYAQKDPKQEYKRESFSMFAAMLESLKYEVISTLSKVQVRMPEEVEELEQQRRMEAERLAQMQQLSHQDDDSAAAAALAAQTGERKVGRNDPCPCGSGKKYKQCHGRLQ

Row | Structure (SMILES) | Percent Effect [1] [%] | Percent Effect [2] [%] | Percent Effect [3] [%] | Percent Effect [4] [%] | Percent Effect (Trypanosoma cruzi) [%] | Percent Effect [5] [%] | Percent Effect [6] [%] | Percent Effect (Homo sapiens) [%] | Percent Effect [7] [%] | Percent Effect [8] [%] | Percent Effect [9] [%]
1 | Cc1ccc(C2C3=C(COC3=O)Nc3[nH]nc(C)c32)cc1C (stereo unspecified) | -2.97 | 9.33 | 12.5 | -3.88 | -4.71 | -4.75 | 10.7 | 30.1 | -22.2 | -23.1 | -11.7
2 | Cc1ccc(F)cc1NC(=O)NCC(C)N1CCOCC1 (stereo unspecified) | -1.78 | 18.9 | 0.541 | -0.431 | 0.391 | 1.25 | 9.55 | 14.3 | 11.9 | 18.3 | 3.74
3 | CCCOCC(=O)NS(=O)(=O)c1ccc2c(c1)OCCCO2 | -8.22 | 0 | 0.981 | -3.65 | -6.07 | 0 | -0.423 | 13.9 | -2.46 | -6.17 | 1.45
4 | COC(=O)C1CCN(c2cncc(-n3nc(C)cc3C)n2)CC1 | -4 | 0 | 4.1 | 5.66 | -7.03 | 4.17 | 15.6 | 12.6 | 3.96 | 3.66 | -8.43
5 | Cn1c(CN2CCCC2)nnc1C1CCCN(C(=O)C2CCOCC2)C1 (stereo unspecified) | -3.02 | 5.41 | -5.63 | 28.6 | 5.99 | 22.9 | 8.1 | 6.46 | 4.76 | 4.88 | -11.7
6 | O=C(c1nn(-c2ccccc2F)cc1O)N1CCCC1 | -5 | -10.8 | -2.23 | 3.15 | -3.62 | -0.185 | -6.1 | 5.03 | -6.93 | -8.54 | 4.21
7 | CCc1nc(N)sc1C(=O)N1CCCC(CCc2ccccc2C)C1 (stereo unspecified) | -4.6 | 5.41 | -6.81 | 34.1 | 4.59 | -0.744 | 10.6 | 34.9 | 9.68 | 18.5 | -1.19
8 | CC(=O)N1CCN(C(=O)CCOc2ccc(C(C)C)cc2)CC1 | -2.33 | 7.89 | 5.03 | 10.9 | -2.26 | 2.3 | 14.4 | 0.908 | 5.39 | 4.88 | -1.04
9 | CCCn1c(C)cc(C(=O)CN2C(=O)c3ccccc3CS2(=O)=O)c1C | 2.47 | -18.9 | -2.92 | 7.94 | 0 | 1.91 | 14.7 | 21.2 | -10.1 | 0 | 8.3
10 | O=C1CC(c2ccc(C(=O)O)cc2)c2ncn(-c3cccc(F)c3)c2N1 (stereo unspecified) | -3.41 | 9.33 | -61.2 | -4.05 | -4.13 | 7.57 | 13.3 | -9.89 | 10.6 | 15.4 | -7.23
11 | CN(c1ccc(C(=O)NCCCN2CCOCC2)c(Cl)c1)S(C)(=O)=O | -5.85 | 5.2 | -0.453 | 13.2 | 4.23 | -13.8 | 7.16 | -1.2 | 5.38 | 11.1 | -6.36
12 | O=C(NCc1ccco1)[C@@]12CCO[C@@H]1CCN(CCN1CCCC1)C2 | -6.16 | 16 | -5.27 | -2.5 | 5.21 | -51.1 | 18.5 | -5.93 | 6.25 | 22.5 | -12
13 | CN(C)Cc1nc(C(C)(C)NC(=O)C2CC(=O)N(CC3CC3)C2)no1 (stereo unspecified) | -8.14 | 5.41 | 0.168 | 2.33 | -3.44 | 3.14 | -3.77 | 22.2 | 1.98 | 1.22 | 4.96
14 | CCc1nc(CC(=O)Nc2cnn(CC3CCCO3)c2)cs1 (stereo unspecified) | -2.62 | 8.11 | -12.1 | -2.05 | -0.965 | -1.43 | 7.59 | 0.276 | -4.76 | -2.44 | -1.6
15 | CN(Cc1ccco1)C(=O)CN1CCCCC1Cn1cccn1 (stereo unspecified) | 1.65 | 0 | 6.46 | -9.17 | -1.27 | -2.74 | 17.1 | -30.8 | 4.76 | 9.41 | -9.28
16 | CC(=O)NC(C)c1ccc(OCC2CC2)c(F)c1 (stereo unspecified) | -2.63 | 5.26 | -0.202 | 5 | 3.21 | -9.47 | 4.7 | 7.74 | 4.25 | 7.79 | -7.19
